# PubChem BioAssay (NCI)
# The panel holds about 79,000 compounds, 15% with a hit somewhere; the sample as a whole holds those more often. Values without a mark were called inactive. Calls of active or inactive are those of the source. Rule as the data show it: active = growth inhibition above about 70%; inactive = the rest.
# Legend:
# [1] = NCI Yeast Anticancer Drug Screen. Data for the rad50 strain (AID 155);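 also: 0% = growth of vehicle-only cultures of the same strain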; conditions: S. cerevisiae rad50 strain growth inhibition, stronger effect = higher value; at 50.0 µM unless noted
# Procedure, shortened: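 Relative growth inhibition (compound vs vehicle) was measured in yeast with a defined repair-gene alteration.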
# [2] = NCI Yeast Anticancer Drug Screen. Data for the mec2-1 strain (AID 157); conditions: S. cerevisiae mec2-1 strain, stronger effect = higher value; at 50.0 µM unless noted
# Procedure, shortened: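 Yeast mec2-1 mutant treated with compound. Readout: growth inhibition vs vehicle controls.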
# [3] = NCI Yeast Anticancer Drug Screen. Data for the sgs1 mgt1 strain (AID 161);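 also: 0% = growth of cultures given vehicle only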; conditions: S. cerevisiae sgs1 mgt1 strain, stronger effect = higher value; at 50.0 µM unless noted
# Procedure, shortened: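 Inhibition of yeast growth, normalised to vehicle-treated controls, is reported for a strain bearing genetic alterations in DNA damage repair.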
# [4] = NCI Yeast Anticancer Drug Screen. Data for the cln2 rad14 strain (AID 165);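 also: 0% = growth equal to vehicle treated cultures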; conditions: S. cerevisiae cln2 rad14 strain, stronger effect = higher value; at 50.0 µM unless noted
# Procedure, shortened: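 cln2 rad14 yeast strain; compound exposure; growth inhibition read vs vehicle controls.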
# [5] = NCI Yeast Anticancer Drug Screen. Data for the bub3 strain (AID 167); conditions: S. cerevisiae bub3 mutant strain, stronger effect = higher value; at 50.0 µM unless noted
# Procedure, shortened: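 Screening used yeast with an engineered genetic alteration affecting cell cycle control. Compound-exposed cultures were compared with vehicle cultures, and reduced growth was taken as inhibition.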
# [6] = NCI Yeast Anticancer Drug Screen. Data for the mlh1 rad18 strain (AID 175); conditions: S. cerevisiae mlh1 rad18 strain growth inhibition, stronger effect = higher value; at 50.0 µM unless noted
# Procedure, shortened: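 Yeast w/ defined DNA-repair lesions; compound exposure; growth vs vehicle controls → % inhibition.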
Structure (SMILES),growth inhibition [1],growth inhibition [2] [%],growth inhibition [3],growth inhibition [4] [%],growth inhibition [5] [%],growth inhibition [6]
S=c1[nH]c2ccccc2c(=S)n1CN1CCCCC1,-26.6%,-27.4,-15.3%,-13.1,4.6,-11.9%
CC(C)(O)C#CC(C)(C)O,1.1%,-7.7,-10.7%,0.25,5.65,-11.7%
CS(=O)(=O)CS(C)(=O)=O,18.9%,6.15,8.2%,14.5,0.25,27.9%
C/C(=N\NS(=O)(=O)c1ccc(C)cc1)c1cccs1,-3.9%,7.1,6.4%,4.2,10.2,12.6%
Nc1nc(CC2(O)CCCCC2)cc(-c2ccccc2)n1,49%,29.6,21.1%,55.2,45.5,44.8%
Cc1cc(C)c(-c2noc(-c3ccc(Cl)cc3)c2C2=NCCN2)c(C)c1,29.9%,18.3,18.1%,38.6,17.7,8.45%
N#CNc1nc(N)c(-c2ccc(Cl)cc2)c(C(=O)Nc2nccs2)n1,-8.85%,-10.9,3.25%,1.5,-7.75,-12.6%
COC(=O)C(=O)C1(c2ccccc2)C(=O)C(c2ccccc2)=CC1O (centres undefined),15.3%,10.5,10.1%,0.7,8.4,18.6%
CSc1c(C)n2c3c(cccc13)CCC2,-9.7%,-6.6,-3.8%,-36.7,1.35,3.3%
CC(=O)c1sc2[n+](c1C)C(=O)/C(=C\c1ccccc1Cl)S2,15.7%,-17.6,-1%,10.2,-7.75,-3%
CNC(=O)C(C(=O)NC)c1ccccc1,8.05%,-4.65,-1.15%,-18.5,-2.9,10.8%
CNc1c(F)c(C#N)c(F)c(F)c1C#N,9.35%,-6.95,-16.6%,-8.95,0.55,1.75%
CCOC(=O)C(c1ccc2c(c1)OCO2)C1(NC(=O)c2ccccc2)C(=O)C(C(=O)OC)C(=O)C1C(=O)OC (centres undefined),16.5%,6.15,-6.7%,10,1.4,10.9%
COC(=O)C1C(O)C(C)C(O)C(C)(O)/C=C/C=C(C)C(=O)Nc2c(C)c(OC(C)=O)c3c(c2O)C(=O)C(C)=C2OCOC(=C23)C(C)=CC(C)(O)C(O)C(C)C1OC(C)=O (centres undefined),4.6%,-19.9,5.5%,4.05,3.05,18.8%
CCCCCCCCCC=O,-2.05%,8,-11.5%,10.6,23.7,6.8%
CC1CCC(c2ccccc2)(c2ccccc2)C1=O (centres undefined),11.8%,-1.8,-2.5%,-15,-1.15,-2.25%
COc1ccc(OC2OC(CO)C(O)C(O)C2O)cc1 (centres undefined),8.9%,-0.1,-4.3%,18.1,6.5,-50.6%
Cc1ccc2[nH]c3c(c2c1)C(=O)CCC3,-7.6%,-2.95,-12.3%,-20.7,-17.9,-1.55%
COc1ccccc1NC(=O)C1=C(C)NC(C)=C(C(=O)Nc2ccccc2OC)C1c1ccccc1F,32%,5.35,17.1%,16,-1.05,15.7%
O=c1/c(=C/c2ccccc2[N+](=O)[O-])sc2nc3ccccc3n12,-16.6%,-21.4,-25.9%,-12.7,-21.9,-47.2%
COCC(Br)C(OC)OC (centres undefined),37.5%,9.1,58.9%,-1.05,5.75,68.3%
Nc1nc(-c2cc(Br)ccc2N=NN2CCCCC2)nc2ccc(Br)cc12,82.2% (active),37.2,79.5% (active),46,22.3,70.8% (active)
COc1ccc(-c2oc(=O)c3ccccc3c2-c2ccccc2)cc1,7.25%,4.65,5.35%,9.4,2.6,6.4%
CCOc1ccc(N2C(=O)/C(=C/c3ccc(N(CCC#N)CCC#N)cc3)N=C2c2cc([N+](=O)[O-])ccc2Cl)cc1,5.85%,-1.15,-9.8%,17.8,9.3,-6.6%
